Experimental data reported in PubChem BioAssay (Tox21).
Values joined by “and” are separate entries in the source; they are usually repeats but may differ in a detail not shown here. Identical values can stand only once. Records with an inconclusive call do not appear. More than one record can exist for a structure, and the calls need not agree. Active and inactive are the calls of the source. Unless noted, the call rests on the fitted dose curve; in most records, active means well fitted curve in the direction sought with a large enough effect in the repeat runs; inconclusive means weak or mixed curves; inactive means no such curve, though single readings can be large; an effect the other way counts as inactive or inconclusive.

Legend:
[1] = qHTS assay to test for compound auto fluorescence at 460 nm (blue) in HEK293 cell free culture (AID 720681)
How it was run: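 Test compounds were pinned into cell-free culture medium (DMEM with 10% FBS) and fluorescence was read directly at Ex/Em 405/460 nm. Signals were expressed as fluorescence equivalents of triamterene, with DMSO vehicle as control.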

[2] = qHTS assay to test for compound auto fluorescence at 535 nm (green) in HEK293 cell free culture (AID 720682)
How it was run: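 Intrinsic compound fluorescence is measured in culture medium containing 10% FBS, with excitation at 485 nm and detection at 535 nm, referenced to fluorescein.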

[3] = qHTS assay to test for compound auto fluorescence at 590 nm (red) in HEK293 cell free culture (AID 720683)
How it was run: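 Tox21 10K library compounds were pinned into cell-free DMEM with 10% FBS and fluorescence was read at excitation 540 nm. Activity is expressed as Rose Bengal sodium equivalency.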

[4] = qHTS assay to test for compound auto fluorescence at 590 nm (red) in HepG2 cell free culture (AID 720684)
How it was run: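 Measured in medium alone (MEM containing 10% FBS) following pintool addition of compound; emission at 590 nm with 540 nm excitation, referenced to Rose Bengal sodium.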

[5] = qHTS assay to test for compound auto fluorescence at 460 nm (blue) in HepG2 cell free culture (AID 720685)
How it was run: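 Compound (23 nL) or DMSO pinned into cell-free MEM with 10% FBS; blue fluorescence read at 405/460 nm excitation/emission, expressed as auto-fluorescence equivalency to triamterene.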

[6] = qHTS assay to test for compound auto fluorescence at 535 nm (green) in HepG2 cell free culture (AID 720686)
[7] = qHTS assay to test for compound auto fluorescence at 460 nm (blue) in HepG2 cells (AID 720687)
How it was run: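 Cells (2,000/well in MEM with 10% FBS) attached overnight at 37 C, then were exposed to compound or DMSO for 1 hr at 37 C, 5% CO2. Fluorescence read at Ex/Em 405/460 nm, expressed as triamterene-equivalent signal.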

[8] = qHTS assay to identify small molecule antagonists of the glucocorticoid receptor (GR) signaling pathway - cell viability counter screen (AID 720693); further: nearly all actives have a fitted effect of over 55% in size; further: potency means the concentration at half of the fitted maximal effect
[9] = qHTS assay for identifying genotoxic compounds that show differential cytotoxicity against isogenic chicken DT40 cell lines with known DNA damage response pathways - wild type cell line (AID 743012); further: nearly all actives have a fitted effect of over 60% in size; further: potency means the concentration at half of the fitted maximal effect
How it was run: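 Wild-type DT40 cells (300/well) exposed to compounds for 40 hours at 37 C/5% CO2. Viability read by CellTiter-Glo luminescence after 30 min at room temperature.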

[10] = qHTS assay for identifying genotoxic compounds that show differential cytotoxicity against isogenic chicken DT40 cell lines with known DNA damage response pathways - Rev3 mutant cell line (AID 743014); further: nearly all actives have a fitted effect of over 55% in size; further: potency means the concentration at half of the fitted maximal effect
[11] = qHTS assay to identify small molecule antagonists of the androgen receptor (AR) signaling pathway - cell viability counter screen (AID 743033; further: nearly all actives have a fitted effect of over 45% in size; further: potency means the concentration at half of the fitted maximal effect)
[12] = qHTS assay to identify small molecule antagonists of the androgen receptor (AR) signaling pathway using the MDA cell line - cell viability counter screen (AID 743041; further: nearly all actives have a fitted effect of over 45% in size; further: potency means the concentration at half of the fitted maximal effect)
How it was run: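 Viability counter screen run alongside the AR antagonist reporter: cells seeded 5 h before compound, R1881 added, 16 h incubation at 37C without CO2, fluorescent CellTiter-Fluor signal quantified.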

[13] = qHTS assay for identifying genotoxic compounds that show differential cytotoxicity against isogenic chicken DT40 cell lines with known DNA damage response pathways - Rad54/Ku70 mutant cell line (AID 743015); further: nearly all actives have a fitted effect of over 60% in size; further: potency means the concentration at half of the fitted maximal effect
[14] = target: Glucocorticoid receptor (Homo sapiens) (UniProt P04150); test: qHTS assay to identify small molecule agonists of the glucocorticoid receptor (GR) signaling pathway (AID 720691; active means well fitted activation curve with a large enough effect in the signal ratio in the repeat runs, not every such curve was filed as active; the % refers to the signal ratio)
How it was run: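 GR-bla HeLa cells carrying a GRE-driven beta-lactamase reporter, exposed to compounds for 18 h at 37 C. Reporter activation read as fluorescence after 2 h with LiveBLAzer B/G FRET substrate at room temperature.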

[15] = target: Glucocorticoid receptor (Homo sapiens) (UniProt P04150); test: qHTS assay to identify small molecule antagonists of the glucocorticoid receptor (GR) signaling pathway (AID 720692; active means well fitted inhibition curve with a large enough effect in the signal ratio in the repeat runs, not every such curve was filed as active; the % refers to the signal ratio; further: potency means the concentration at half of the fitted maximal effect)
How it was run: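 GR-bla HeLa cells carrying a GRE-driven beta-lactamase reporter received compound after 4 h plating, then dexamethasone (5 nM final). After 18 h at 37C, the FRET substrate was loaded for 2 h at room temperature and fluorescence read.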
On the % scale 0 is the no-effect control and ±100 the full control effect.

Chain of Glucocorticoid receptor (Homo sapiens) (P04150 whole entry, looked up): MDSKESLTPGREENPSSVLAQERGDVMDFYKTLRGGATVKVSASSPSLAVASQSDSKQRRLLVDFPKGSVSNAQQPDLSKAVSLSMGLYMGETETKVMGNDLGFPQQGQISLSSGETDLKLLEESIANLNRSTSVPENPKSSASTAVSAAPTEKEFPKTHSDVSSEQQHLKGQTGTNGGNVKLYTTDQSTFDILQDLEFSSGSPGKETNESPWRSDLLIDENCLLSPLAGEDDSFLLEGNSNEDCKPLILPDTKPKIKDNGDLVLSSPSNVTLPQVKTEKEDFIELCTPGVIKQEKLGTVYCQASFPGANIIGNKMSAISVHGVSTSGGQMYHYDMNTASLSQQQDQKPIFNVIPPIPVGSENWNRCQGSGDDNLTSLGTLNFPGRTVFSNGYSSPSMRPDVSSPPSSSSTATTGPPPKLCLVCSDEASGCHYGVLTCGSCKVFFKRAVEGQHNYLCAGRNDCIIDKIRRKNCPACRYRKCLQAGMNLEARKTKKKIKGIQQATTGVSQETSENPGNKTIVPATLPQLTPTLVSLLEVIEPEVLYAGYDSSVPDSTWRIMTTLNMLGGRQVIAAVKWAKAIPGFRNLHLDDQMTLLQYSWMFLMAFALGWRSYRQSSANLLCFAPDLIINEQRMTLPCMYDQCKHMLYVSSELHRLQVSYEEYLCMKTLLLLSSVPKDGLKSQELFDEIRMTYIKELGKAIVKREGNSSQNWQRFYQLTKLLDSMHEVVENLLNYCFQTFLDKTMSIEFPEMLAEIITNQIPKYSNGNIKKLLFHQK

O=C1CC2(CCCC2)CC(=O)N1CCCCN1CCN(c2ncccn2)CC1
inactive: Potency [1] | Potency [2] | outcome [3] | outcome [4] | Potency [5] | Potency [6] | Potency [7] | Potency [8] | Potency [12]
inactive and 21.9 µM (active): Potency [11]
active: Potency [9] 21.1 µM and 13.7 µM | Potency [10] 7.7 µM

Cc1cccc2n[nH]nc12
inactive: Potency [1] | Potency [2] | outcome [3] | outcome [4] | Potency [5] | Potency [6] | Potency [7] | Potency [8] | Potency [9] | Potency [10] | Potency [13] | Potency [11] | Potency [12]

CC[C@@H](N)CO
inactive: Potency [1] | Potency [2] | outcome [3] | outcome [4] | Potency [5] | Potency [6] | Potency [7] | Potency [9] | Potency [10] | Potency [13] | Potency [11] | Potency [12]

COC(c1ccccc1)(c1ccccc1)[C@H](Oc1nc(C)cc(C)n1)C(=O)O
inactive: Potency [1] | Potency [2] | outcome [3] | outcome [4] | Potency [5] | Potency [6] | Potency [7] | Potency [14] | Potency [8] | Potency [9] | Potency [10] | Potency [13] | Potency [11] | Potency [12]

CCN1CCCC1CNC(=O)c1cc(S(=O)(=O)CC)c(N)cc1OC (configuration not stated)
inactive: Potency [1] | Potency [2] | outcome [3] | outcome [4] | Potency [5] | Potency [6] | Potency [7] | Potency [14] | Potency [15] | Potency [8] | Potency [9] | Potency [10] | Potency [11] | Potency [12]

CC[C@H]1CN2CCc3cc(OC)c(OC)cc3[C@@H]2C[C@@H]1C[C@H]1NCCc2cc(OC)c(OC)cc21
inactive: Potency [1] | Potency [2] | outcome [3] | outcome [4] | Potency [5] | Potency [6] | Potency [7] | Potency [14]
active: Potency [15] 1.51 µM | Potency [8] 4.92 µM | Potency [9] 18.8 nM and 24.4 nM | Potency [10] 23.7 nM and 19.4 nM | Potency [13] 23.7 nM and 21.8 nM | Potency [12] 6.88 µM

NCCCCCC(=O)O
inactive: fluorescence, % of fluorescent control [1] 0.0269% [at 18.6 µM] | activity change [2] 0.0558% [at 18.6 µM, stronger effect = higher value] | fluorescence, % of fluorescent control [3] -0.0259% [at 18.6 µM] | fluorescence, % of Rose Bengal [4] 0.496% [at 18.6 µM] | fluorescence, % of fluorescent control [5] 0.0102% [at 18.6 µM] | fluorescence, % of fluorescein control [6] -0.0066% [at 18.6 µM] | fluorescence, % of fluorescent control [7] -0.0854% [at 18.6 µM] | Potency [14] | Potency [8] | Potency [9] | Potency [11] | Potency [12]

CCCCCC(=O)O[C@]1(C(C)=O)CC[C@H]2[C@@H]3CCC4=CC(=O)CC[C@]4(C)[C@H]3CC[C@@]21C
inactive: Potency [1] | Potency [2] | outcome [3] | outcome [4] | Potency [5] | Potency [6] | Potency [7] | Potency [14] | Potency [12]
inactive and 24.4 µM (active): Potency [11]
active: Potency [15] 268 nM and 194 nM | Potency [9] 3.76 µM and 3.83 µM | Potency [10] 3.76 µM and 2.15 µM | Potency [13] 7.5 µM and 5.41 µM

CC(C)(C)c1cc(C(C)(C)C)c(O)c(C(C)(C)C)c1
inactive: Potency [1] | Potency [2] | outcome [3] | outcome [4] | Potency [5] | Potency [6] | Potency [7] | Potency [14] | Potency [15] | Potency [8] | Potency [9] | Potency [10] | Potency [13] | Potency [11] | Potency [12]

CCn1c2ccccc2c2cc(N)ccc21
inactive: Potency [1] | Potency [2] | outcome [3] | outcome [4] | Potency [5] | Potency [6] | Potency [7] | Potency [8] | Potency [11] | Potency [12]
active: Potency [9] 61.1 µM | Potency [10] 21.7 µM
